The text below walks through data of PubChem BioAssay (NCI).

Test in all cases: NCI-60 one-dose screen, 48 h (100 = growth as untreated, 0 = no growth, -100 = all killed)
Conditions in all cases: 10 µM unless noted

Test [1] has as its system T-47D breast.
Test [2] deals with BT-549 breast.
In test [3] the test system is MDA-MB-435 melanoma.
The test system of test [4] is SW-620 colon.
For test [5], the system named is MCF7 breast.
The subject of test [6] is HCT-116 colon.
In test [7] the test system is HCC-2998 colon.
For test [8], the system named is KM12 colon.

This is part of a sample that, as a whole, favours compounds with a hit. Of some 83,000 tested, about 20% had one in any assay.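 Each cell line was grown in a 96-well plate and treated with one concentration of compound for 48 hours. Values below 10 were considered active.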 Unmarked numbers belong to inactive results. Calls of active or inactive are those of the source.

With `COc1ccc2nc3ccccc3c(NCc3ccc(Cl)cc3)c2c1`, the growth in test [1] was 49.3%; in test [2] it was 50.2%; in test [3], 24.1%; in test [4], 12.8%; in test [5], -56.4% (active); in test [6], 6.81% (active). The growth in test [7] was -87.6% (active); in test [8] it was 40.1%.

`C#CCNc1nc(NCCNC(=O)CCl)nc(N(C)CCCCc2ccccc2)n1`: the growth in test [1] was 93%; in test [2], 76.3%; in test [3], 98.7%; in test [4] it was 97.9%; in test [5], 86%; in test [6] it was 79.1%. The figures for the growth in test [7] and in test [8] were 108% and 99.1%, respectively.

Turning to `CC(C)CCSc1nc(Nc2ccccc2)c(C#N)c(-c2ccc(F)cc2)n1`, the growth was 46.5% in test [1]; 79% in test [2]; 82.5% in test [3]; 46.5% in test [4]; 65.2% in test [5]; 24% in test [6]. The growth is 83.1% in test [7] and 84.8% in test [8].

For the compound `CC(C)(C)c1ccc(C(=O)Nc2sc3cc(O)ccc3c2C(N)=O)cc1`, the growth was 61.5% in test [1]; 85.4% in test [2]; 83.9% in test [3]; 53.6% in test [4]; 44% in test [5]; 74% in test [6]. Also, the growth in test [7] was 88.2%; in test [8] it was 34.6%.

Turning to `CCCCc1nc(Cl)c(C2CC(c3ccc(S(N)(=O)=O)cc3)=NN2c2ccc(C#N)cc2)[nH]1` (stereo not drawn), the growth is 68.7% in test [1]; 80.6% in test [2]; 93.9% in test [3]; 91.8% in test [4]; 76.1% in test [5]; 85.8% in test [6]. The growth was 109% in test [7] and 99.8% in test [8].

Turning to `COc1ccc2c(c1)OC1=C(C(=O)OC1)C2c1cc(OC)c2c(c1)OCCO2` (stereo not drawn), the growth in test [1] is 60.2%; in test [2], 24.6%; in test [3], -18.1% (active); in test [4] it was 24.6%; in test [5], 10.3%; in test [6], 4.09% (active). Moreover, the growth was 23% in test [7] and 2.33% (active) in test [8].

With `C[N+](C)(C)CC(=O)N/N=C\c1ccco1`, the growth in test [1] is 97.7%; in test [2], 104%; in test [3] it was 107%; in test [4], 98.9%; in test [5] it was 88.6%; in test [6], 101%. In addition, the growth was 110% in test [7] and 96.8% in test [8].

Take `CCn1c(Cc2ccccc2Nc2c(Cl)cccc2Cl)nnc1SCC(=O)Nc1ccccc1C(F)(F)F`: the growth is 47.6% in test [1]; 94.4% in test [2]; 99.5% in test [3]; 99.3% in test [4]; 86.3% in test [5]; 77.8% in test [6]. Also, the growth in test [7] was 99.9%; in test [8], 97.6%.

For the compound `COc1cc(NC(=O)CSc2nc3ccc(Cl)cc3c(=O)n2Cc2ccccc2)cc(OC)c1OC`, the growth in test [1] was 55.7%; in test [2], 31.2%; in test [3] it was 78.2%; in test [4], 81.6%; in test [5], 70.2%; in test [6], 51.6%. Also, the growth in test [7] was 90.5%; in test [8], 51.5%.

Consider `Cc1ccsc1C(=O)CC(=O)C(F)(F)C(F)(F)C(F)(F)F`, for which the growth in test [1] is 101%; in test [2] it was 125%; in test [3], 105%; in test [4], 103%; in test [5], 96.6%; in test [6], 109%. In addition, the growth in test [7] is 111%; in test [8] it was 107%.

As for `COc1ccc(C2=NNC(c3ccc(Oc4nc5c(c(=O)n(C)c(=O)n5C)n4C)c(OC)c3)C2)cc1` (stereo not drawn), the growth in test [1] is 86.3%; in test [2], 88.6%; in test [3], 93%; in test [4] it was 109%; in test [5], 87.6%; in test [6], 98.2%. In addition, the growth in test [7] was 102%; in test [8], 97.6%.

For `COc1ccc2c(c1)C1=NN(C(=O)CO)[C@H](c3ccc(OC(F)(F)F)cc3)[C@@H]1CC2`, the growth in test [1] was 82.1%; in test [2], 127%; in test [3], 116%; in test [4], 109%; in test [5] it was 83.2%; in test [6], 92.5%. Further, the growth in test [7] is 91.9%; in test [8], 102%.

Take `C[Si](C)(C)C(c1ccccc1)c1ccccc1`: the growth was 91.4% in test [1]; 108% in test [2]; 92.1% in test [3]; 101% in test [4]; 106% in test [5]; 97.7% in test [6]. Moreover, the growth was 97.2% in test [7] and 107% in test [8].

Regarding `C=C1C(=O)O[C@H]2[C@H]1CC/C(COC(=O)NCc1[nH]nc3ccccc13)=C\CC[C@@]1(C)O[C@@H]21`, the growth was 37.4% in test [1]; 24.3% in test [2]; 37.3% in test [3]; -28.9% (active) in test [4]; 17.9% in test [5]; -80.7% (active) in test [6]. The values for the growth in test [7] and in test [8] were 87.5% and 55.8%, respectively.

As for `O=C(CC(=O)c1cccc(Cl)c1)c1cccc(Cl)c1`, the growth in test [1] is 37.2%; in test [2], 47.6%; in test [3], 47.9%; in test [4], 30.7%; in test [5] it was 25.4%; in test [6], 19.8%. Besides, the growth in test [7] was 35%; in test [8] it was 41.9%.

On to `S=C(S)Oc1cccc2cccnc12`, for which the growth in test [1] is 107%; in test [2] it was 98.4%; in test [3], 104%; in test [4], 105%; in test [5], 95.8%; in test [6], 95.9%. In addition, the values for the growth in test [7] and in test [8] were 113% and 109%, respectively.
